Consider 40 compounds from PubChem BioAssay (NCATS).

Results filed as inconclusive are left out. A number with no mark means an inactive call. Activity calls are given as the source filed them. Calls follow the shape of the dose curve; as a rule, active = well fitted cell-killing curve with a large enough effect; inconclusive = small, poorly fitted or top-dose-only effect; inactive = flat fitted curve, though single readings scatter. *1 amine or outer side, *2 acyl side, *3 side chain or, on linkers, in order; H or OH if unused. Where a SMILES comes first, the peptide text is derived from it. Bridges are numbered along the chain shown (N, C = ends). [ ]: non-standard residue; d: D form. The star is where a group is joined. ξ: configuration not given here. ΔAla(3-NHCONH2) = NC(=O)NC=C(N)C(=O)O; X2 = NC1=NCCC(C(N[*:1])C(=O)[*:2])N1; ξβ3hOrn = NCCCC(N)CC(=O)*; Dap = NC[CH](N)C(=O)O

One experiment is described as follows: Cellular viability qHTS for adrenocortical cancer (ACC) cell line SW-13 (AID 1963989).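 Also: cells grown in serum-free medium with ITS supplement; % is scaled to controls: 0 for no effect and ±100 for the full control effect; nearly all actives have a fitted effect of over 65% in size.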 As to conditions: SW-13 ACC cells viability, CellTiter-Glo, 48 h; activity (max response): stronger effect = lower value. Put shortly:
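Here, serum-free SW-13 cultures were dosed up to 46 uM. Following 48 h, ATP-dependent luminescence (CellTiter-Glo) reported viable cells, and logistic modeling produced IC50 values.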
(Quantitative high-throughput screening tests each substance at several concentrations.)
On to `N[C@H]1C(O)O[C@H](CO)[C@@H](O)[C@@H]1O` (some centres undefined), for which the activity (max response) was -3.76%.
Still for that read-out and setting: for `O=C(O)CN(CCN(CC(=O)O)CC(=O)O)CCN(CC(=O)O)CC(=O)O` the value was 9.05%; for `CCS(=O)(=O)c1ccc(OC)c(C(=O)OC)c1`, 10.8%.
Take `Cc1cn([C@H]2C[C@H](F)[C@@H](CO)O2)c(=O)[nH]c1=O`: the activity (max response) is 3.39%.
Regarding `CCOC(=O)c1ccc(NC(=O)CN2CCCCC2)cc1`, the activity (max response) is -5.52%.
The same measure, in the same setting: to `CC(=O)Oc1ccc(C)cc1` belongs 6.29%; to `OC[C@H]1O[C@@H]2O[C@H]3[C@H](O)[C@@H](O)[C@@H](O[C@H]4[C@H](O)[C@@H](O)[C@@H](O[C@H]5[C@H](O)[C@@H](O)[C@@H](O[C@H]6[C@H](O)[C@@H](O)[C@@H](O[C@H]7[C@H](O)[C@@H](O)[C@@H](O[C@H]8[C@H](O)[C@@H](O)[C@@H](O[C@H]1[C@H](O)[C@H]2O)O[C@@H]8CO)O[C@@H]7CO)O[C@@H]6CO)O[C@@H]5CO)O[C@@H]4CO)O[C@@H]3CO`, -1.71%.
Consider `COC(=O)c1cccnc1`, for which the activity (max response) was 5.78%.
Same read-out and setting: for `CCCCCCCCCCCC(=O)[O][Sn]([CH2]CCC)([CH2]CCC)[O]C(=O)CCCCCCCCCCC` the value was 2.55%; for `NCCCC(N)CC(=O)NCC1NC(=O)C(CO)NC(=O)C(N)CNC(=O)C(C2CCN=C(N)N2)NC(=O)C(=CNC(N)=O)NC1=O` (stereo not drawn) (H-[Dap]S[Dap](ξβ3hOrn)[ΔAla(3-NHCONH2)][X2]; lactam 1-C; configuration not given here), -2.59%; for `CCCCCC(N)=O`, 5.46%.
As to `Cc1onc(-c2ccccc2)c1C(=O)Cl`, the activity (max response) was 12.7%.
Still for that read-out and setting: to `NC/C=C/C(=O)O` belongs 8.43%.
With `CN(C)CCOC(=O)C(c1ccccc1)C1(O)CCCC1` (centres undefined), the activity (max response) is 6.08%.
In the case of `CCC(C(=O)O)c1ccc(N2Cc3ccccc3C2=O)cc1` (centres undefined), the activity (max response) was 5.42%.
On the same count and under the same terms, for `COc1ccc(/C(C)=C/C(=O)O)c(OC)c1` the value was 9.2%; for `CC12CCC(CC1)C(C)(C)O2`, 13.8%.
The same measure, in the same setting: to `CCN(CC)CCNC(=O)c1ccc(N)cc1` belongs 13%; to `C[C@H](N)[C@H](O)c1cccc(O)c1`, 0.409%.
For `CN1C[C@@H]2C[C@H]1CN2c1cc2c(cc1F)c(=O)c(C(=O)O)cn2C1CC1`, the activity (max response) is -2.55%.
The same measure, in the same setting: for `NS(=O)(=O)c1ccc(C(=O)O)cc1` the value was 11.4%.
The same measure, in the same setting: to `COc1cc(C(=O)NCCCCCC(=O)O)cc(OC)c1OC` belongs 6.24%.
`CCCCCCCCOc1ccc(C(=O)c2ccccc2)c(O)c1`: the activity (max response) is 12.8%.
The same measure, in the same setting: to `CN(C)C/C=C(/c1ccc(Br)cc1)c1cccnc1` belongs 3.23%.
On the same count and under the same terms, for `CC(=O)NC(=O)c1ccccc1O` the value was -23.9%; for `COc1ccc(CN(CCN(C)C)c2ccccn2)cc1`, 2.63%.
Same read-out and setting: to `CCN(CC)CC1CCCCN1CC(=O)N1c2ccccc2C(=O)Nc2cccnc21` (centres undefined) belongs -3.91%.
Take `CC1CCN(CCCC(=O)c2ccc(F)cc2)CC1`: the activity (max response) is -0.695%.
Still for that read-out and setting: to `NS(=O)(=O)c1cc(C(=O)O)cc(N2CCCC2)c1Oc1ccccc1` belongs -0.899%.
The same measure, in the same setting: to `CCCCCCCCCCCCCCCCCC(=O)OCC(O)CO` (centres undefined) belongs 5.37%; to `C[C@H]1[C@H]2CC[C@H]3[C@@H]4CC=C5C[C@@H](N(C)C)CC[C@]5(C)[C@H]4CC[C@]23CN1C`, -17.7%; to `C=CCN1CCc2nc(N)sc2CC1`, 1.2%.
Same read-out and setting: to `NC(N)=NC(N)=NCCc1ccccc1` belongs -8.99%; to `CC(=O)OCC(=O)NCCCOc1cccc(CN2CCCCC2)c1`, 3.89%; to `O=C(O)CCC(=O)OC[C@@H](NC(=O)C(Cl)Cl)[C@H](O)c1ccc([N+](=O)[O-])cc1`, -6.44%.
Take `Cc1cc(NS(=O)(=O)c2ccc(N)cc2)no1`: the activity (max response) is 13.2%.
Turning to `O=C(O)CCCCC1CCSS1` (centres undefined), the activity (max response) is 9%.
Still for that read-out and setting: for `Nc1ncnc2c1ncn2[C@@H]1O[C@H](COP(=O)(O)O)[C@@H](O)[C@H]1O` the value was 5.55%; for `CCN(CC)CCNC(=O)c1cc(S(C)(=O)=O)ccc1OC`, 12.2%; for `CCOC(=O)C(O)c1ccccc1` (centres undefined), 4.7%.

A short description of the next experiment: Cellular viability qHTS for adrenocortical cancer (ACC) cell line NCI-H295R (AID 1963990).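 Also: 0% = DMSO only wells and -100% = full killing with cytotoxic reference compound; nearly all actives have a fitted effect of over 60% in size.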 The following applies: CellTiter-Glo ATP luminescence, 48 h; series mostly up to 46.1 µM. Put shortly: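 Viability of NCI-H295R after 48 h of treatment (final up to 46 uM) measured through cellular ATP luminescence.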
Take `N[C@H]1C(O)O[C@H](CO)[C@@H](O)[C@@H]1O` (some centres undefined): the Potency entry was “inactive”.
On the same count and under the same terms, for `CCS(=O)(=O)c1ccc(OC)c(C(=O)OC)c1` the value was “inactive”; for `Cc1cn([C@H]2C[C@H](F)[C@@H](CO)O2)c(=O)[nH]c1=O`, “inactive”.
For `CCOC(=O)c1ccc(NC(=O)CN2CCCCC2)cc1`, the Potency entry was “inactive”.
Take `OC[C@H]1O[C@@H]2O[C@H]3[C@H](O)[C@@H](O)[C@@H](O[C@H]4[C@H](O)[C@@H](O)[C@@H](O[C@H]5[C@H](O)[C@@H](O)[C@@H](O[C@H]6[C@H](O)[C@@H](O)[C@@H](O[C@H]7[C@H](O)[C@@H](O)[C@@H](O[C@H]8[C@H](O)[C@@H](O)[C@@H](O[C@H]1[C@H](O)[C@H]2O)O[C@@H]8CO)O[C@@H]7CO)O[C@@H]6CO)O[C@@H]5CO)O[C@@H]4CO)O[C@@H]3CO`: the Potency entry was “inactive”.
The same measure, in the same setting: for `COC(=O)c1cccnc1` the value was “inactive”.
Turning to `NCCCC(N)CC(=O)NCC1NC(=O)C(CO)NC(=O)C(N)CNC(=O)C(C2CCN=C(N)N2)NC(=O)C(=CNC(N)=O)NC1=O` (stereo not drawn) (H-[Dap]S[Dap](ξβ3hOrn)[ΔAla(3-NHCONH2)][X2]; lactam 1-C; configuration not given here), the activity change, negative = viability loss was 3.92% [at 0.587 µM].
Turning to `CCCCCC(N)=O`, the Potency entry was “inactive”.
Consider `Cc1onc(-c2ccccc2)c1C(=O)Cl`, for which the Potency result was “inactive”.
Same read-out and setting: to `NC/C=C/C(=O)O` belongs “inactive”.
Take `CCC(C(=O)O)c1ccc(N2Cc3ccccc3C2=O)cc1` (centres undefined): the Potency entry was “inactive”.
The same measure, in the same setting: to `COc1ccc(/C(C)=C/C(=O)O)c(OC)c1` belongs “inactive”.
Still for that read-out and setting: to `CC12CCC(CC1)C(C)(C)O2` belongs “inactive”; to `CCN(CC)CCNC(=O)c1ccc(N)cc1`, “inactive”; to `CN1C[C@@H]2C[C@H]1CN2c1cc2c(cc1F)c(=O)c(C(=O)O)cn2C1CC1`, “inactive”.
As for `NS(=O)(=O)c1ccc(C(=O)O)cc1`, the Potency result was “inactive”.
On the same count and under the same terms, for `COc1cc(C(=O)NCCCCCC(=O)O)cc(OC)c1OC` the value was “inactive”; for `CCCCCCCCOc1ccc(C(=O)c2ccccc2)c(O)c1`, “inactive”; for `CN(C)C/C=C(/c1ccc(Br)cc1)c1cccnc1`, “inactive”.
Consider `CC(=O)NC(=O)c1ccccc1O`, for which the Potency result was “inactive”.
`COc1ccc(CN(CCN(C)C)c2ccccn2)cc1`: the Potency result was “inactive”.
On to `CCN(CC)CC1CCCCN1CC(=O)N1c2ccccc2C(=O)Nc2cccnc21` (centres undefined), for which the Potency entry was “inactive”.
Still for that read-out and setting: to `CC1CCN(CCCC(=O)c2ccc(F)cc2)CC1` belongs “inactive”; to `NS(=O)(=O)c1cc(C(=O)O)cc(N2CCCC2)c1Oc1ccccc1`, “inactive”; to `CCCCCCCCCCCCCCCCCC(=O)OCC(O)CO` (centres undefined), “inactive”.
Regarding `C[C@H]1[C@H]2CC[C@H]3[C@@H]4CC=C5C[C@@H](N(C)C)CC[C@]5(C)[C@H]4CC[C@]23CN1C`, the Potency entry is “inactive”.
Turning to `C=CCN1CCc2nc(N)sc2CC1`, the Potency entry was “inactive”.
On the same count and under the same terms, for `NC(N)=NC(N)=NCCc1ccccc1` the value was “inactive”.
On the same count and under the same terms, for `CC(=O)OCC(=O)NCCCOc1cccc(CN2CCCCC2)c1` the value was “inactive”.
With `O=C(O)CCC(=O)OC[C@@H](NC(=O)C(Cl)Cl)[C@H](O)c1ccc([N+](=O)[O-])cc1`, the Potency result was “inactive”.
On the same count and under the same terms, to `O=C(O)CCCCC1CCSS1` (centres undefined) belongs “inactive”; to `Nc1ncnc2c1ncn2[C@@H]1O[C@H](COP(=O)(O)O)[C@@H](O)[C@H]1O`, “inactive”; to `CCN(CC)CCNC(=O)c1cc(S(C)(=O)=O)ccc1OC`, “inactive”.
Regarding `CCOC(=O)C(O)c1ccccc1` (centres undefined), the Potency entry is “inactive”.
